Screening data from PubChem BioAssay.
STAT3 SMM – STAT3 (human) binding; P40763; AID 624138; 0.2% of 17,000 active; calls only; Small molecule microarray, His-STAT3 binding, anti-His fluorescence;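 active = compounds whose four printed spots each show fluorescence over background unusually high for their array block, chance value under 7%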
Myc binder – binds human c-Myc on microarray. P01106. small molecule microarray, His-c-Myc binding, anti-His fluorescence. calls only. 1.5% of 17,000 active;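 active = spot fluorescence over background with P-value below 7% in all four replicate spots, showing protein binding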
p53 mut binder – binders of human mutant p53; small molecule microarray binding, anti-GST fluorescence; calls only; 0.4% of 17,000 active; AID 624136;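 active = compounds whose four printed spots each glow above background more than chance allows, each with a p-value under 7%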
NFkB binder – binds human NF-kappa-B p105 on microarray. P19838. Small molecule microarray, anti-His fluorescence binding. calls only. 1.3% of 17,000 active. AID 624139;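 active = spot fluorescence over background significantly raised, with a chance value under 7% in all four replicate spots of the compound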;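 note: probe protein is his-tagged human p50 processed subunit at 1 µg/ml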
Target sequence (P19838 1-433 limits assumed): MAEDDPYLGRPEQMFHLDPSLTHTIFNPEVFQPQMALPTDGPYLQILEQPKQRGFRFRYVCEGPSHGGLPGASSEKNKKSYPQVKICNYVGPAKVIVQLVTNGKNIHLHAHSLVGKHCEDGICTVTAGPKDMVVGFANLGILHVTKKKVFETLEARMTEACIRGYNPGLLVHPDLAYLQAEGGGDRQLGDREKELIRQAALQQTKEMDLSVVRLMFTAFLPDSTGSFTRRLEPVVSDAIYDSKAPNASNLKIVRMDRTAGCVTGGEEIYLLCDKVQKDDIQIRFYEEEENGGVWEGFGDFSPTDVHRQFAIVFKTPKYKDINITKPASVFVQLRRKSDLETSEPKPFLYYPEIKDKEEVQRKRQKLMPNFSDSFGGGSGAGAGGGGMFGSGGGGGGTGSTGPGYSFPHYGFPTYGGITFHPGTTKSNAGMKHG
Calls only; i = inactive; + = active, no number. Sampled rows, rich in hits. Any-hit rate of the full collection: about 2.4%.

SMILES	STAT3 SMM	Myc binder	p53 mut binder	NFkB binder
COCC(C)NCc1ccc(OC)c(OC)c1OC (stereo not given)	i	+	i	i
COc1ccc2nc(NCc3ccc(OC)c(OC)c3OC)sc2c1	i	i	i	i
Cc1ccc(-c2nnc(SCC(=O)c3cccc([N+](=O)[O-])c3)n2C)cc1	i	i	+	i
COc1cc(Cl)cc(C(=O)O)c1OCC(=O)O	i	i	i	i
CC(C)NC(=O)N(C)C[C@@H]1Oc2ncc(C#Cc3ccc(C(F)(F)F)cc3)cc2C(=O)N([C@H](C)CO)C[C@@H]1C	i	+	+	+
COC(=O)C1(Cc2ccc(O)c(CC=C(C)C)c2)OC(=O)C(OC)=C1c1ccc(O)cc1 (stereo not given)	i	i	i	i
Cc1ccc2c(c1)c1nc3ccccc3nc1n2CCN1CCOCC1	i	+	i	i
C[C@@H]1CN([C@H](C)CO)C(=O)Cc2cc(NC(=O)Nc3cccc4ccccc34)ccc2O[C@@H]1CN(C)C(=O)Nc1cccc2ccccc12	i	+	i	+
C=CCOC(=O)[C@H]1[C@@H]2C(=O)O[C@@H](c3ccccc3)[C@@H](c3ccccc3)N2[C@@H](c2ccc(OCCOC(=O)[C@@H]3C[C@@H]4C(=O)N[C@@H](CC(C)C)C(=O)N4[C@@H]3c3cccc(OCCO)c3)cc2)[C@]12C(=O)Nc1ccc(I)cc12	i	i	+	+
C[C@H](CO)N1C[C@H](C)[C@H](CN(C)C(=O)NC2CCCCC2)Oc2ncc(C#Cc3ccc(F)cc3)cc2C1=O	i	i	i	i
C[C@H]1CN([C@@H](C)CO)C(=O)c2cccc(NC(=O)Nc3ccc(F)cc3)c2O[C@H]1CN(C)C	i	i	i	i
CC(C)NC(=O)N(C)C[C@H]1OCCCC[C@@H](C)Oc2ccc(N(C)C)cc2C(=O)N([C@@H](C)CO)C[C@@H]1C	i	i	i	i
C=CCNC(=O)[C@@H]1[C@H]2C(=O)O[C@H](c3ccccc3)[C@H](c3ccccc3)N2[C@H](c2ccccc2OCCO)[C@@]12C(=O)Nc1ccc(C#Cc3ccc(OC)cc3)cc12	i	i	i	+
C[C@@H]1CN([C@@H](C)CO)C(=O)c2cc(NC(=O)NC3CCCCC3)ccc2O[C@@H]1CN(C)Cc1ccc(C(=O)O)cc1	i	i	i	i
C=CCNC(=O)[C@H]1[C@@H]2C(=O)O[C@@H](c3ccccc3)[C@@H](c3ccccc3)N2[C@@H](c2ccccc2OCCO)[C@]12C(=O)Nc1ccc(C#Cc3ccc(OC)cc3)cc12	i	i	i	i
C[C@]12CCC(=O)C=C1CC[C@@H]1C2CC[C@@]2(C)C1CC[C@@H]2C(=O)CO (stereo not given in full)	i	i	+	i
C[C@H](CO)N1C[C@H](C)[C@H](CN(C)C(=O)Nc2cccc3ccccc23)Oc2ccc(NC(=O)Nc3cccc4ccccc34)cc2CC1=O	i	i	i	i
Cc1ccc(-c2cc(C(=O)NCCN3CCOCC3)c3cccc(C)c3n2)c(C)c1	i	i	i	i
Cc1nn(C(=O)Cn2ccc([N+](=O)[O-])n2)c(C)c1I	i	i	i	i
O=C(CS(=O)(=O)c1ccc2ccccc2c1)c1cc2ccccc2oc1=O	i	+	i	i
C[C@]12C[C@H](O)C3C(CC[C@@H]4C[C@H](O)CC[C@]34C)C1CC[C@@H]2C(=O)CO (stereo not given in full)	i	i	i	i
CNC[C@@H]1Oc2ncc(-c3cc4ccccc4o3)cc2C(=O)N([C@H](C)CO)C[C@@H]1C	i	i	i	i
COc1ccc(C#Cc2ccc3c(c2)[C@]2(C(=O)N3)[C@H](c3ccc(OCCO)cc3)N3[C@H](c4ccccc4)[C@H](c4ccccc4)OC(=O)[C@H]3[C@@H]2C(=O)Nc2nc3ccccc3s2)cc1	i	i	i	+
C[C@@H]1CN([C@H](C)CO)C(=O)Cc2cc(NC(=O)Nc3ccc(C(F)(F)F)cc3)ccc2O[C@@H]1CN(C)Cc1ccncc1	i	+	i	+
CCOC(=O)c1cnc2c(C)c(C)ccc2c1NCCN(C)C	i	i	+	i
O=S(=O)(N[C@@H]1CCCN(Cc2ccc(OCCO)cc2)C1)c1ccc(-c2ccccc2)cc1	i	i	i	i
CCOc1cc(CO)c(Br)cc1OCC(=O)O	i	+	i	i
C=CCOC(=O)[C@H]1[C@@H]2C(=O)O[C@@H](c3ccccc3)[C@@H](c3ccccc3)N2[C@@H](c2ccc(OCCOC(=O)[C@@H]3C[C@@H]4C(=O)N[C@@H](Cc5ccccc5)C(=O)N4[C@@H]3c3cccc(OCCO)c3)cc2)[C@]12C(=O)Nc1ccccc12	i	i	i	+
